Screening results from PubChem BioAssay.
Only some compounds are listed: those with a hit (about 1.5% of all), similar ones and a draw of the others.
GLD-1 TGE inh = GLD-1-TGE RNA interaction inhibition (C. elegans); Q17339; purified GLD-1 + fluorescein TGE RNA, fluorescence polarization; inhibition, % at 5.96 µM; 320,000 compounds, 0.44% hits;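 active = percent inhibition above a per-plate cutoff, the plate mean of test compounds plus 3 SD, cut at about 30% in these data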
eLon inh = inhibitors of E. coli Lon protease. P0A9M0. purified E. coli Lon protease, fluorescence polarization. inhibition, % at 7.94 µM. 360,000 compounds, 0.42% hits. AID 602123; in the data active = inhibition above about 13%, passing the limit was not always enough
BCLXL inh = inhibitors of human Bcl-xL. Q07817. GST-Bcl-xL / FITC-Bim BH3 peptide fluorescence polarization. inhibition, % at 10.9 µM. 320,000 compounds, 0.7% hits. AID 2129;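 active = inhibition above the mean of all tested compounds plus 3 SD, cutoff set per campaign, cut at about 30% in these data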;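 also: inhibitors lower millipolarization by displacing the labeled peptide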
EBV gp42 block = blocks Epstein-Barr virus glycoprotein 42 binding; Q1HVG2; Fluorescence polarization binding assay, mP read-out; inhibition, % (tested at 21.74 µM); 220,000 compounds, 0.42% hits; AID 1085; in the data active = inhibition above about 50%
Target sequence (Q1HVG2 whole entry, looked up): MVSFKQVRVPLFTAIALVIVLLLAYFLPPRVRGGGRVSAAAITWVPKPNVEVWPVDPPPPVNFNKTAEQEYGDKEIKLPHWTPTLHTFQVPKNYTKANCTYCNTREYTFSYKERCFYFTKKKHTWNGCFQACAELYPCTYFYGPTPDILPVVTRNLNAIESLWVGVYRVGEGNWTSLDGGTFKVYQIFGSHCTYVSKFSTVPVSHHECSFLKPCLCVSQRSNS
MCL1 BIM primary = disrupts human MCL1 binding to BIM-BH3 peptide. Q07820. GST-MCL1 / FITC-Bim-BH3 fluorescence polarization. inhibition, % at 10.9 µM. 320,000 compounds, 0.68% hits. AID 2057;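 active = inhibition above the mean inhibition of all tested compounds plus 3 SD, set per campaign, cut at about 40% in these data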;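 also: higher means more loss of mP so more displacement of Bim peptide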
Target sequence (Q07820 whole entry, looked up): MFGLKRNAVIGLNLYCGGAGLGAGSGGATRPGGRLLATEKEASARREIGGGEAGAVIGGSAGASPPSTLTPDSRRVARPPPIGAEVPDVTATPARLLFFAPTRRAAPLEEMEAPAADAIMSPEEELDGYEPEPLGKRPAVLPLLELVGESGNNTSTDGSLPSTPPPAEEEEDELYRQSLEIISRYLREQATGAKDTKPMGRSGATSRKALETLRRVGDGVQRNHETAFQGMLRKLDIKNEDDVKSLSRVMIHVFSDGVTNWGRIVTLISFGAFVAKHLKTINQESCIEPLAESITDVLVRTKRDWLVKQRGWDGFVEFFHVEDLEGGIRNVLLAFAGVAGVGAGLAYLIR
MEX-5 binding = C. elegans MEX-5 TCR-2 RNA binding activity. Q9XUB2. MEX-5/FITC-TCR2 RNA binding, fluorescence polarization; active compounds read low. activity score (negative = inhibition of binding), % at 10 µM. 300,000 compounds, 0.38% hits. AID 1832;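 active = inhibition past about -25% in most replicates, and total fluorescence under double the plate's negative control median, limit read from the data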
GLD-1 TGE cf = GLD-1 TGE RNA interaction inhibition, confirmation; inhibition, % at 5.96 µM; 550 compounds, 10% hits; shares compounds with GLD-1 TGE inh; GLD-1/FL-TGE RNA fluorescence polarization, biochemical; AID 2459;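 active = average inhibition across triplicates above the hit cutoff set in the primary screen, cut at about 32% in these data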
Large screens that a line does not name were inactive (follow-up assays come after a bar, where shown).

COc1ccc(S(=O)(=O)C(C#N)c2nc3ccccc3nc2N2CCCC(C)C2)cc1 (stereo not given)	GLD-1 TGE inh 33, BCLXL inh 43, MCL1 BIM primary 41 | GLD-1 TGE cf inactive
Cc1ccc(Nc2ccc(-n3ccnc3)nn2)cc1C	none
CC(NC(=O)C(=O)N1CCCCC1)C(c1cccs1)N1CCN(c2ccccc2F)CC1 (stereo not given)	none (no result: EBV gp42 block)
CCN1CCN(C(=O)C(C)Nc2cc(Cl)c(OC)cc2OC)CC1 (stereo not given)	GLD-1 TGE inh 36, BCLXL inh 53, MCL1 BIM primary 48 | GLD-1 TGE cf inactive
CCOc1cc(CNCc2cccs2)cc(Br)c1OCC	GLD-1 TGE inh 37 | GLD-1 TGE cf inactive
Nc1cc(C(=O)OCC(=O)NNC(=O)c2ccccc2F)ccc1Cl	none (no result: BCLXL inh, EBV gp42 block, MCL1 BIM primary, MEX-5 binding)
COc1ccc2c(/C=C/c3cc[n+](C)cc3)c[nH]c2c1	MEX-5 binding inconclusive (no result: EBV gp42 block)
CC(Nc1cccc2ccccc12)C(=O)N/N=C/c1ccc([N+](=O)[O-])cc1 (stereo not given)	none
Oc1cccc(N2Cc3ccccc3C2)c1	none (no result: EBV gp42 block)
CCOc1ccc(S(=O)(=O)Nc2nc3ccc(OC)cc3s2)cc1	GLD-1 TGE inh 39 | GLD-1 TGE cf inactive
CC1CCCCN1Cc1c(O)ccc2c(=O)c(-c3ccccc3)coc12 (stereo not given)	GLD-1 TGE inh 42, BCLXL inh 36, MCL1 BIM primary 41 (no result: EBV gp42 block) | GLD-1 TGE cf inactive
NS(=O)(=O)c1ccc(CCNC(=O)CSc2nc3ccsc3c(=O)n2CC(=O)O)cc1	none
COCCCN1C(=O)C(=O)/C(=C(/O)c2ccc(OC(C)C)cc2)C1c1cccnc1 (stereo not given)	none
Cc1ccc2nc3n(c(=O)c2c1)-c1ccc(Cl)cc1C(=O)NC3Cc1ccccc1 (stereo not given)	GLD-1 TGE inh 33 (no result: eLon inh, EBV gp42 block, MEX-5 binding) | GLD-1 TGE cf inactive
O=C(NC1CCCCCC1)c1cc(S(=O)(=O)N2CCCCC2)ccc1N1CCOCC1	none
CC(=O)Nc1ccccc1OCc1nnc(-c2ccc(Cl)cc2)o1	none
CC1(C)OC2OC(COC(=O)c3ccccc3)C3OC(C)(C)OC3C2O1 (stereo not given)	none
O=C(Nc1ccccc1F)c1cc(-c2ccco2)nc2ccccc12	none (no result: EBV gp42 block, MEX-5 binding)
C[C@@H]1CN([C@H](C)CO)C(=O)c2cc(Br)cnc2O[C@H]1CN(C)C(=O)CC1CC1	none (no result: GLD-1 TGE inh, BCLXL inh, EBV gp42 block, MCL1 BIM primary, MEX-5 binding)
O=C(OCCN1CCCCC1)c1c[nH]c2ccccc12	GLD-1 TGE inh 32 (no result: EBV gp42 block, MEX-5 binding) | GLD-1 TGE cf inactive
N#CC1=C(N)C2=CCCC[C@H]2[C@H](c2ccccc2)C1(C#N)C#N	GLD-1 TGE inh 40, BCLXL inh 35, MCL1 BIM primary 42 | GLD-1 TGE cf inactive
Cc1cccc(N2CCN(C(=O)C3COc4ccccc4O3)CC2)c1C (stereo not given)	GLD-1 TGE inh 100 | GLD-1 TGE cf inactive
C[C@@H]1CC(=O)[C@H]2CC(CO)=CCC[C@@H]2[C@@]1(C)CC/C(=C/CO)CO	GLD-1 TGE inh 80 (no result: EBV gp42 block, MEX-5 binding) | GLD-1 TGE cf inactive
N#CCCn1cc(C(=O)O)c(-c2cc3ccccc3o2)n1	none
C=CCNC(=O)/C(C#N)=C/c1c(N2CCN(c3ccc(OC)cc3)CC2)nc2c(C)cccn2c1=O	GLD-1 TGE inh 33 (no result: EBV gp42 block) | GLD-1 TGE cf inactive
O=C(COC(=O)CCc1ccc(S(=O)(=O)N2CCOCC2)cc1)Nc1ccccc1[N+](=O)[O-]	none (no result: BCLXL inh, EBV gp42 block, MCL1 BIM primary, MEX-5 binding)
CCc1c(C)sc(NC(=O)OC)c1C(=O)N1CCCCC1	GLD-1 TGE inh 33, BCLXL inh 37, MCL1 BIM primary 41 (no result: MEX-5 binding) | GLD-1 TGE cf inactive
CCN(CC)c1ccc(C2Nc3cccc4cccc(c34)N2)cc1	none (no result: EBV gp42 block)
O=C1CCCc2c1cc(C(=O)NCc1ccco1)c(=O)n2-c1ccccc1	none
O=C(CN1C(=O)S/C(=C\c2ccccc2)C1=O)NNC(=O)c1ccccc1O	none
Nc1nc(-c2ccccc2)c(N=Nc2ccccc2Cl)s1	GLD-1 TGE inh 159 | GLD-1 TGE cf inactive
O=C(N/N=C/c1ccc(OCC(=O)N2CCOCC2)cc1)c1ccccc1Cl	none
Cc1ccc(NC(=O)CN2C(=O)N/C(=C/c3ccc(C)o3)C2=O)cc1	GLD-1 TGE inh 38 | GLD-1 TGE cf inactive
N#C/C(C(=O)N1CCOCC1)=c1/s/c(=C\c2ccccn2)c(=O)n1-c1ccccc1	GLD-1 TGE inh 33, BCLXL inh 43, MCL1 BIM primary 43 | GLD-1 TGE cf inactive
CC(C)N(Cc1nccn1C)C(=O)CC1C(=O)NCCN1Cc1ccc(F)c(F)c1 (stereo not given)	GLD-1 TGE inh 38 (no result: EBV gp42 block) | GLD-1 TGE cf inactive
CCNC(=O)N1c2ccc(OC)cc2C(C)=CC1(C)C	GLD-1 TGE inh 70, BCLXL inh 52 | GLD-1 TGE cf inactive
CC(CCC(C)C(C)(C)C)[C@@H]1CC[C@H]2C3C[C@H](OS(O)(=S)=S)[C@H]4C[C@H](OS(O)(=S)=S)[C@@H](OS(O)(=S)=S)C[C@]4(C)[C@H]3CC[C@]12C (stereo not given in full) (tested in a mixture with another compound)	GLD-1 TGE inh 85, eLon inh 36 (no result: BCLXL inh, EBV gp42 block, MCL1 BIM primary, MEX-5 binding) | GLD-1 TGE cf 72
COC(=O)CP(=O)(c1ccccc1)c1ccccc1	GLD-1 TGE inh 39, BCLXL inh 32 | GLD-1 TGE cf inactive
CC1(C)Oc2cc3oc(=O)ccc3cc2C[C@@H]1O	none (no result: BCLXL inh, EBV gp42 block, MCL1 BIM primary, MEX-5 binding)
Fc1ccc(-c2nc3c(Cl)cc(C(F)(F)F)cn3c2Cl)cc1	GLD-1 TGE inh 38, MEX-5 binding -26 | GLD-1 TGE cf inactive
CCCCN1C(=O)C(O)=C(C(C)=O)C1c1ccccc1[N+](=O)[O-] (stereo not given)	none
O=C(O)C1Sc2[nH]c(=O)sc2C2c3cc(Br)ccc3OC(=O)C12 (stereo not given)	GLD-1 TGE inh 54, BCLXL inh 38, MCL1 BIM primary 45 (no result: MEX-5 binding) | GLD-1 TGE cf inactive
O=C(Cc1cccc2ccccc12)N/N=C/c1ccncc1	none
Cc1ccc(Cc2c(-c3ccc(F)cc3)nc3c(Cl)cc(C(F)(F)F)cn23)cc1	none (no result: GLD-1 TGE inh, BCLXL inh, EBV gp42 block, MCL1 BIM primary, MEX-5 binding)
N#CC1=C(N)C2=CCCC[C@H]2[C@H](c2ccc(Br)cc2)C1(C#N)C#N	GLD-1 TGE inh 37, BCLXL inh 40 (no result: MEX-5 binding) | GLD-1 TGE cf inactive
Cc1[nH]c2ccccc2c1C(=O)C(C)OC(=O)c1ccccc1NCCO (stereo not given)	GLD-1 TGE inh 45 (no result: EBV gp42 block) | GLD-1 TGE cf inactive
O=C(C1CCC(CNS(=O)(=O)c2ccccc2)CC1)N1CCCCC1 (stereo not given)	none (no result: EBV gp42 block)
COc1ccc(NC(=O)C/C(C)=N/NC(=O)CCc2ccccc2)c(OC)c1	none (no result: EBV gp42 block)
CCOc1ccccc1CNC(=O)C(C)n1nc(C)c2c(C)n(-c3ccccc3)nc2c1=O (stereo not given)	none (no result: EBV gp42 block)
CC1Oc2ccccc2N(CC(=O)NCCN2CCOCC2)C1=O (stereo not given)	GLD-1 TGE inh 37, BCLXL inh 31, MCL1 BIM primary 49 (no result: EBV gp42 block) | GLD-1 TGE cf inactive
